Our source for the inhibition values is ChEMBL document CHEMBL3433997, “St. Jude Leishmania screening dataset” (2016).

Assay type in all cases: functional
In test [1] the target is Solute carrier family 2, facilitated glucose transporter member 1 (Homo sapiens) (UniProt P11166). The experiment in a line: ST_JUDE_LEISH: Cytotoxicity at 2uM final concentration against transgenic Leishmania Mexicana promastigotes LmGLUT1 that are glucose transport deficient and complemented with the human glucose transporter GLUT1. Activity is measured by DNA content using SYBR green in vitro.
Solute carrier family 2, facilitated glucose transporter member 1 (Homo sapiens), sequence (P11166 whole entry): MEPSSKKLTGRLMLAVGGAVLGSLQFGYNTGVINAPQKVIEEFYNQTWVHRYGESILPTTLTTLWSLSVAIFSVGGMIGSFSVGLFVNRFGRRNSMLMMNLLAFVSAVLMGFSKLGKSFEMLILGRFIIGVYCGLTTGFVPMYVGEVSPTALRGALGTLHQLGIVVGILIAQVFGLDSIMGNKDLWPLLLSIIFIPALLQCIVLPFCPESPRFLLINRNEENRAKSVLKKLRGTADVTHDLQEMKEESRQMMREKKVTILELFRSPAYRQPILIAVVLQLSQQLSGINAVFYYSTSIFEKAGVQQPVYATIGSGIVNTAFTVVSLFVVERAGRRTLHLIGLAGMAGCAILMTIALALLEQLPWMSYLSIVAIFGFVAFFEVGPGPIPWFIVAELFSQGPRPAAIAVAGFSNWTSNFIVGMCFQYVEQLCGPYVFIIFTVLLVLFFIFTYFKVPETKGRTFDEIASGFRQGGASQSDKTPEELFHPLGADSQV

Test [2] concerns the target Hexose transporter 1 (Plasmodium falciparum) (UniProt O97467). The experiment in a line: ST_JUDE_LEISH: Cytotoxicity at 2uM final concentration against transgenic Leishmania Mexicana promastigotes LmPfHT that are glucose transport deficient and complemented with the Plasmodium falciparum hexose transporter. Activity is measured by DNA content using SYBR green in vitro.

Test [3] deals with Glucose transporter (Leishmania mexicana) (UniProt O61059). The test can be described thus: ST_JUDE_LEISH: Cytotoxicity at 2uM final concentration against transgenic Leishmania Mexicana promastigotes LmGT2 that are glucose transport deficient and complemented with the L. Mexicana glucose transporter 2. Activity is measured by DNA content using SYBR green in vitro.

Consider `CC1CCN(Cc2cccc(C(=O)NCc3ccc(F)c(-c4cccc(CN5CCN[C@@H](C)C5)c4)c3)c2)CC1`, for which the inhibition in test [1] was 1.17%; in test [2], 0.82%; in test [3], 1.82%.

With `Oc1cc(-c2nc(C3(CNCc4ccc(Cl)cc4)CCCCC3)[nH]c2-c2ccncc2)ccc1Cl`, the inhibition turned out to be 4.11% in test [1], 5.35% in test [2] and 5.4% in test [3].

Take `COc1ccc(-c2cc(C(F)(F)F)n3ncc(C(=O)Nc4cc(C)ccc4O)c3n2)cc1OC`: the inhibition came out at 4.34% in test [1], 2.45% in test [2] and 0.56% in test [3].

Turning to `CCOC(=O)CCCOc1cc(Cc2cnc(N)nc2N)cc(OC)c1OC`, the values for the inhibition in test [1], in test [2] and in test [3] were 6.94%, 5.94% and 7.18%, respectively.

Consider `CCCNCc1ccc(-c2ccc(CN(CC3CCCO3)C(=O)COc3ccccc3Cl)cc2)nc1` (stereo unspecified), for which the inhibition was 4.33% in test [1], 4.73% in test [2] and 2.71% in test [3].

On to `Cc1ccc(Nc2nc(NN=Cc3ccc(-c4ccc([N+](=O)[O-])cc4)o3)nc(N3CCOCC3)n2)cc1Cl`, for which the inhibition in test [1] is -1.18%; in test [2], -1.96%; in test [3], -0.54%.

As to `Cc1cccc2nc(-c3cccc(-c4ccc(NC(=O)C5CC(=O)Nc6ccccc65)cc4)c3)[nH]c12` (stereo unspecified), the inhibition in test [1] came out at 2.47%; in test [2], 3.87%; in test [3], 0.15%.

`C=C1C(C(=O)OCC)=CN(CC)c2cc(O[C@@H]3CCN(C(=O)OC(C)(C)C)C3)ccc21`: the inhibition in test [1] worked out at 6.89%; in test [2] it was 5.44%; in test [3], 6.99%.

On to `CCCc1ccc(Nc2nc(C)cc(N(CC)CCCN3CCCCC3)n2)cc1`, for which the inhibition in test [1] was -3.11%; in test [2], -2.14%; in test [3] it was 0.52%.

With `COc1ccc(CNC2CCN(C)CC2)cc1-c1ccc(S(=O)(=O)NCc2ccccc2)cc1`, the inhibition in test [1] was 3.88%; in test [2] it was 4.24%; in test [3], 5.02%.

As for `OC[C@H](Nc1nc(C(Oc2ccccc2)c2ccccc2)nc2[nH]ncc12)c1ccccc1` (stereo partly specified), the inhibition in test [1] stood at 7.13%; in test [2] it was 4.93%; in test [3], 4.96%.

Regarding `COc1ccc(CN2CCC(C(=O)Nc3cccc(-c4cccc(Cl)c4)c3)CC2)cc1O`, the inhibition in test [1] stood at 5.45%; in test [2] it was 7.5%; in test [3], 6.49%.
